This note sets out measurements from PubChem BioAssay (NCATS).

A number with no mark means an inactive call. Inconclusive results are not listed. Activity calls are given as the source filed them. Calls come from the whole dose curve; as a rule, active = well fitted curve in the direction sought with a large enough effect; inconclusive = small, poorly fitted or top-dose-only effect, or another doubt; inactive = no such curve, though single readings can be large; an effect the other way counts as inactive or inconclusive.

Experiment [1] has as its target Glutathione peroxidase 1 (Homo sapiens) (UniProt P07203). Description: Primary qHTS Assay for Inhibitors of Recombinant Selenoprotein Glutathione Peroxidase 1 (GPX1) (AID 1845191). For activity, negative = inhibition: % is set by controls: 0 for no effect and ±100 for the full control effect. Note: nearly all actives have a fitted effect of over 65% in size. Summed up: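 10 nM GPX1 + cpd, 30 min RT; start w/ 1 mM GSH, 0.5 mM cumene hydroperoxide, 0.5 mM NADPH, 100 nM GR, 0.01% BSA; buffer 50 mM Tris-HCl pH 7.5, 2 mM EDTA, 150 mM NaCl; Fl 340/450, 0 & 15 min.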

Experiment [2] has as its target Phospholipid hydroperoxide glutathione peroxidase GPX4 (Homo sapiens) (UniProt P36969). Description: Primary qHTS Assay for Inhibitors of Recombinant Selenoprotein Glutathione Peroxidase 4 (GPX4) (AID 1845192). Note: nearly all actives have a fitted effect of over 65% in size. Summed up:
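NADPH consumption, followed by fluorescence at 340/450 nm between 0 and 15 min, reports GPX4 activity via coupled glutathione reductase (100 nM). Enzyme 200 nM was pre-exposed to compound 30 min; 0.5 mM cumene hydroperoxide and 1 mM GSH served as substrates.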
A general note: qHTS replaces the single test concentration by a dilution series.

Experiment [3] has as its system Nanoluciferase (engineered Oplophorus gracilirostris luciferase). Description: Primary Nanoluciferase (NLuc) qHTS assay for identification of artifact compounds. (AID 1845222).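 Note: NLuc secreted into diluted conditioned medium of S16 cells; 0% = DMSO and -100% = no enzyme.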 A digest of the protocol: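 NLuc from S16 cell medium (1:55) plus test compounds, 15 min, room temperature. Luminescence after Nano-Glo (1:100) addition, 5 min.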
Experiment [4] is described as follows: Primary redox qHTS assay for identification of artifact compounds. (AID 1845223). Summed up:
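Amplex Red (25 uM) and HRP (250 mU/mL) in HBSS, with compounds for 15 min, then 250 uM DTT for 30 min, room temperature, dark. Fluorescence 525/598 nm read; normalized to DMSO and 10 uM DA3003; Hill fit.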

Experiment [5] is described as follows: Quantitative High-Throughput drug screen in 47 multiple myeloma cell lines against the NCATS MIPE library collection: Delta47_JCRB cell viability assay (AID 1918925; note: nearly all actives have a fitted effect of over 45% in size; note: potency is the fitted concentration of half-maximal effect). Summed up:
(§1)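 Primary qHTS used for cherry-picking: cells at 500/well, library compounds for 48 h (37C, 5% CO2), luminescent ATP assay.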

A short description of experiment [6]: Quantitative High-Throughput drug screen in 47 multiple myeloma cell lines against the NCATS MIPE library collection: EJM_DSMZ cell viability assay (AID 1918926; note: nearly all actives have a fitted effect of over 30% in size; note: potency is the fitted concentration of half-maximal effect). Summed up:
as §1

A short description of experiment [7]: Quantitative High-Throughput drug screen in 47 multiple myeloma cell lines against the NCATS MIPE library collection: AMO1_DSMZ cell viability assay (AID 1918927; note: nearly all actives have a fitted effect of over 30% in size; note: potency is the fitted concentration of half-maximal effect). Summed up: as §1
The nature of experiment [8]: Quantitative High-Throughput drug screen in 47 multiple myeloma cell lines against the NCATS MIPE library collection: ARD_JJKsccE7 cell viability assay (AID 1918929; note: potency is the fitted concentration of half-maximal effect). Summed up:
as §1

The nature of experiment [9]: Quantitative High-Throughput drug screen in 47 multiple myeloma cell lines against the NCATS MIPE library collection: Karpas620_DSMZ cell viability assay (AID 1918959). Note: nearly all actives have a fitted effect of over 30% in size. Note: potency is the fitted concentration of half-maximal effect. Summed up: as §1
A short description of experiment [10]: Quantitative High-Throughput drug screen in 47 multiple myeloma cell lines against the NCATS MIPE library collection: KMM1_JCRB cell viability assay (AID 1918960). Note: nearly all actives have a fitted effect of over 30% in size. Note: potency is the fitted concentration of half-maximal effect. A digest of the protocol:
(§2)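 Myeloma cells at 500 per well in 1536-well format treated with MIPE 4.0 library by pin transfer for 48 h at 37C, 5% CO2. Viability from ATP luminescence (CellTiter-Glo), normalized to DMSO (100%) and media-only (0%) wells.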

Experiment [11] is described as follows: Quantitative High-Throughput drug screen in 47 multiple myeloma cell lines against the NCATS MIPE library collection: KHM11_PLB cell viability assay (AID 1918962). Note: nearly all actives have a fitted effect of over 35% in size. Note: potency is the fitted concentration of half-maximal effect. Summed up:
as §1

The nature of experiment [12]: Quantitative High-Throughput drug screen in 47 multiple myeloma cell lines against the NCATS MIPE library collection: JIM3_ECACC cell viability assay (AID 1918963; note: nearly all actives have a fitted effect of over 35% in size; note: potency is the fitted concentration of half-maximal effect). A digest of the protocol:
as §1

Experiment [13] can be described thus: Primary fluorescence-based thiol-reactive (MSTI) qHTS assay for identification of artifact compounds. (AID 1845221).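 Note: thiol-reactive compounds lower the probe fluorescence signal; nearly all actives have a fitted effect of over 65% in size.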 Summed up:
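Compounds were incubated 1 h at room temperature in the dark with the MSTI probe (4 uM) in PBS pH 7.4, 2% DMSO. Signals were normalized between Acetyl-MSTI and MSTI.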

Experiment [14] in a line: Quantitative High-Throughput drug screen in 47 multiple myeloma cell lines against the NCATS MIPE library collection: FR4_PLB cell viability assay (AID 1918924; note: nearly all actives have a fitted effect of over 35% in size; note: potency is the fitted concentration of half-maximal effect). Summed up: as §1
Experiment [15] can be described thus: Quantitative High-Throughput drug screen in 47 multiple myeloma cell lines against the NCATS MIPE library collection: ARP1_JJKsccF8 cell viability assay (AID 1918928; note: nearly all actives have a fitted effect of over 40% in size; note: potency is the fitted concentration of half-maximal effect). A digest of the protocol:
as §2

Experiment [16] in a line: Quantitative High-Throughput drug screen in 47 multiple myeloma cell lines against the NCATS MIPE library collection: Karpas417_ECACC cell viability assay (AID 1918961). Note: potency is the fitted concentration of half-maximal effect. Conditions: Karpas417 myeloma viability, CellTiter-Glo ATP luminescence, 48 h; viability (% of DMSO): at 45.8 µM (top of the series) unless noted. A digest of the protocol:
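We plated 500 myeloma cells per well, pinned in MIPE 4.0 compounds, and incubated for 48 hours at 37C. ATP was then quantified with CellTiter-Glo, with DMSO and media-only wells defining 100% and 0%.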
In general terms: ATP-based viability assays read luminescence as a measure of living cells.

Chain of Glutathione peroxidase 1 (Homo sapiens) (P07203 whole entry, looked up): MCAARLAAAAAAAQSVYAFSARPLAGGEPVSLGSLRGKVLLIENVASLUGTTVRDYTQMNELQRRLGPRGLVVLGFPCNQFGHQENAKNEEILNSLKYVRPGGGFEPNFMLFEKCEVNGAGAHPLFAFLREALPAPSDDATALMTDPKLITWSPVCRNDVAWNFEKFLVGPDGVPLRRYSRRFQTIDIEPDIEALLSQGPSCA
Chain of Phospholipid hydroperoxide glutathione peroxidase GPX4 (Homo sapiens) (P36969 whole entry, looked up): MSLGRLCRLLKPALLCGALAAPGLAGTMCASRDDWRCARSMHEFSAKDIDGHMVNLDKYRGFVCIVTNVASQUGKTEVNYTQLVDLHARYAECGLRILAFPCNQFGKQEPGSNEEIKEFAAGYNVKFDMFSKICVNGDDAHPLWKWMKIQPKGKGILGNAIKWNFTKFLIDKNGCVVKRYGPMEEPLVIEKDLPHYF

Consider `CNC(=O)c1ccccc1Sc1ccc2c(/C=C/c3ccccn3)n[nH]c2c1`, for which the Potency entry in experiment [1] and in experiment [2] was “inactive” each time. Besides, the call in [3] and in experiment [4] was inactive.

Regarding `CC1(C)CNc2cc(NC(=O)c3cccnc3NCc3ccncc3)ccc21`, the Potency entry in experiment [1], in experiment [2], in [5], in experiment [7], in experiment [8] and in experiment [9] was “inactive” in each case. Besides, the Potency entry in experiment [10], in [11] and in experiment [12] was “inactive” in each case. Besides, the compound was called inactive in [3] and in experiment [4]. In addition, the Potency in [6] is 2.64 µM (active).

Consider `COc1cc2c(cc1OC)CN(CCc1ccc(NC(=O)c3cccc4c(=O)c5cccc(OC)c5[nH]c34)cc1)CC2`, for which the Potency entry in [1], in experiment [2], in [13], in [5], in experiment [8] and in [10] was “inactive” in each case. Besides, the compound was called inactive in experiment [3]. In addition, the Potency in [12] was 6.62 µM (active).

Take `COc1ccc2c3n(c(=NC(=O)c4cccnc4)nc2c1OC)CCN3`: the activity, negative = inhibition in experiment [1] was 0.782% [at 4.49 µM]. In addition, the outcome in experiment [2] is “inactive [at 4.52 µM]”. Also, the Potency in [14] is 16.6 µM (active); in [5], 2.09 µM (active); in experiment [7] it was 18.7 µM (active); in [15], 2.64 µM (active); in experiment [9], 7.43 µM (active); in [12], 18.7 µM (active). In experiment [16], the Potency result was “inactive”.

On to `Cc1cc2c(F)c(Oc3ncnn4cc(OC[C@@H](C)O)c(C)c34)ccc2[nH]1`, for which the Potency result in [1], in experiment [2], in [14] and in experiment [9] was “inactive” in each case. In addition, the Potency in [5] was 16.6 µM (active); in experiment [7], 4.69 µM (active).

With `COc1cc(Nc2ncc3c(n2)-c2ccc(Cl)cc2C(c2c(F)cccc2OC)=NC3)ccc1C(=O)O`, the Potency entry in experiment [1], in experiment [2] and in experiment [14] was “inactive” each time. The result in experiment [3] and in experiment [4] was inactive.

Turning to `CNC(=O)c1ccc(C)c(-n2c(C)cc(OCc3ccc(F)cc3F)c(Br)c2=O)c1`, the Potency entry in experiment [1] and in experiment [2] was “inactive” each time. Moreover, the outcome in experiment [3] and in experiment [4] was inactive. In addition, the Potency in experiment [5] was 14.8 µM (active); in experiment [7], 16.6 µM (active); in [10], 4.69 µM (active); in experiment [12], 16.6 µM (active).

For the compound `CC[C@@H](C)[C@H](NC(=O)[C@H](CC1CCCCC1)NC(=O)c1ccno1)C(=O)N1CCC2(CCc3ccccc32)CC1`, the Potency result in experiment [1], in [2], in [7], in experiment [8], in experiment [9] and in [10] was “inactive” each time. Moreover, the Potency entry in [11] is “inactive”. The compound was classed as inactive in experiment [3] and in experiment [4]. Further, the Potency in experiment [14] was 13.2 µM (active). Moreover, the viability (% of DMSO) in experiment [16] was 124% (active).

For `CCN(c1ccccc1)c1cc(NC)[n+](C)c(C)n1`, the Potency entry in experiment [1], in experiment [2], in [14], in experiment [5], in experiment [9] and in experiment [10] was “inactive” each time. In addition, in experiment [12], the Potency result is “inactive”. In addition, the Potency is 0.743 µM (active) in [7], 23.5 µM (active) in experiment [15], 13.2 µM (active) in [8] and 0.235 µM (active) in [11].

In the case of `CCc1cc(Nc2nccc(-c3c(-c4ccc(OC)c(C(=O)Nc5c(F)cccc5F)c4)nc4ccccn34)n2)c(OC)cc1N1CCC(N2CCN(S(C)(=O)=O)CC2)CC1`, the Potency result in [1] and in experiment [2] was “inactive” in each case. For the same compound, the compound was classed as inactive in [3] and in experiment [4]. Also, the Potency in experiment [14] is 20.9 µM (active); in experiment [5], 5.26 µM (active); in experiment [8], 4.69 µM (active); in [12], 18.7 µM (active).

Take `COc1ccccc1[C@H](c1cccc2ccccc12)[C@@](C)(C#N)C(=O)N1CCC(c2cccc(C(F)(F)F)c2)CC1`: the Potency result in [1] and in experiment [2] was “inactive” each time. Moreover, the result in [3] and in experiment [4] was inactive. Besides, the Potency in [5] is 8.33 µM (active); in experiment [6] it was 13.2 µM (active); in experiment [7] it was 2.64 µM (active); in experiment [8], 4.18 µM (active); in experiment [11] it was 6.62 µM (active); in [12], 9.35 µM (active).

With `CN(C)c1ccc(C2Nc3ccc4ccccc4c3C3=C2C(=O)CC(C)(C)C3)cc1Br` (stereo not given), the Potency result in [1], in [2] and in experiment [8] was “inactive” in each case. In addition, the outcome in [3] and in experiment [4] was inactive. Besides, the Potency was 2.35 µM (active) in experiment [5] and 4.69 µM (active) in [10].

In the case of `Cn1cnc2c(F)c(Nc3ccc(Br)cc3Cl)c(C(=O)NOCCO)cc21`, the Potency result in [1], in experiment [2], in [5] and in experiment [15] was “inactive” throughout. Besides, the compound was called inactive in [3]. The Potency in experiment [7] was 0.833 µM (active); in [8], 0.743 µM (active); in [9], 0.235 µM (active); in [10], 5.26 µM (active); in experiment [16] it was 0.264 µM (active); in [11], 0.0469 µM (active). Moreover, the Potency in experiment [12] is 1.66 µM (active).

Consider `C#Cc1cccc(Nc2ncnc3cc(OCCOC)c(OCCOC)cc23)c1`, for which the Potency result in [1] and in experiment [2] was “inactive” throughout. The result in experiment [3] and in experiment [4] was inactive. Besides, the Potency in experiment [14] was 16.6 µM (active); in experiment [5] it was 4.18 µM (active); in [6] it was 6.62 µM (active); in experiment [7] it was 1.05 µM (active); in experiment [8], 5.9 µM (active); in [9], 4.69 µM (active). The Potency in experiment [11] was 3.32 µM (active); in [12], 9.35 µM (active).

Regarding `O=C(NOC[C@H](O)CO)c1ccc(F)c(F)c1Nc1ccc(I)cc1F`, the Potency result in [1], in experiment [2], in experiment [14] and in [6] was “inactive” in each case. The result in [3] and in experiment [4] was inactive. Further, the Potency in [5] is 0.0118 µM (active); in experiment [7], 3.72 µM (active); in [9], 0.0469 µM (active); in [16], 0.0469 µM (active); in experiment [11], 0.0132 µM (active); in [12], 0.166 µM (active).
